Measured values as given in PubChem BioAssay (Tox21).
Results filed as inconclusive are left out. Activity calls are given as the source filed them. Unless noted, calls come from the whole dose curve; as a rule, active = well fitted curve in the direction sought with a large enough effect in the repeat runs; inconclusive = weak or mixed curves; inactive = no such curve, though single readings can be large; an effect the other way counts as inactive or inconclusive.

Key:
[1] = qHTS RealTime-Glo MT Cell Viability Assay in HEK293 cells - 0 hour (AID 1224880); note: top concentration of the series differs between compounds; nearly all actives have a fitted effect of over 45% in size
Summary of the method: (§1)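 Luminescence, which tracks viable cell number through reduction of the prosubstrate to a NanoLuc substrate, was read over continuous 37 C culture. Cells (600/well) were premixed with reagent and rested 5 h before 23 nL of compound in DMSO was pinned.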

[2] = A CellTox Green Cytotoxicity Assay to monitor cytotoxicity in HEK293 cells - 32 hour (AID 1224881); note: nearly all actives have a fitted effect of over 40% in size
Summary of the method: (§2)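 Fluorescence from a DNA-binding dye excluded by viable cells was measured repeatedly in the same HEK293 wells (600 cells/well) during continuous compound exposure at 37 C. Each assay gives one read point: 0, 8, 16, 24, 32 or 40 h.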

[3] = A CellTox Green Cytotoxicity Assay to monitor cytotoxicity in HepG2 cells - 0 hour (AID 1224882); note: nearly all actives have a fitted effect of over 35% in size
Summary of the method: (§3)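 Real-time cytotoxicity: fluorescence of a cell-impermeant cyanine dye binding DNA of dead HepG2 cells, measured repeatedly (0–40 h) during compound exposure at 37 C. Cells seeded 600/well with reagent, dosed after 5 h.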

[4] = A CellTox Green Cytotoxicity Assay to monitor cytotoxicity in HepG2 cells - 32 hour (AID 1224883); note: nearly all actives have a fitted effect of over 50% in size
Summary of the method: as §3

[5] = A CellTox Green Cytotoxicity Assay to monitor cytotoxicity in HEK293 cells - 8 hour (AID 1224884); note: nearly all actives have a fitted effect of over 35% in size
Summary of the method: as §2

[6] = qHTS RealTime-Glo MT Cell Viability Assay in HepG2 cells - 16 hour (AID 1224885); note: nearly all actives have a fitted effect of over 50% in size
Summary of the method: (§4)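 Real-time, nonlytic viability: 600 HepG2 cells/well mixed with NanoLuc enzyme plus prosubstrate; 5 h settle, compound (DMSO) added by pintool; luminescence monitored over 40 h at 37 C.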

[7] = qHTS RealTime-Glo MT Cell Viability Assay in HEK293 cells - 24 hour (AID 1224886); note: top concentration of the series differs between compounds; nearly all actives have a fitted effect of over 50% in size
Summary of the method: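 Cells + reagent dispensed (600 cells/well, HEK293) → 5 h at 37 C/5% CO2 → 23 nL compound in DMSO pinned → 40 h at 37 C → luminescence read at 0, 8, 16, 24, 32, 40 h.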

[8] = qHTS RealTime-Glo MT Cell Viability Assay in HEK293 cells - 8 hour (AID 1224887); note: top concentration of the series differs between compounds; nearly all actives have a fitted effect of over 50% in size
Summary of the method: as §1

[9] = A CellTox Green Cytotoxicity Assay to monitor cytotoxicity in HEK293 cells - 16 hour (AID 1224888); note: nearly all actives have a fitted effect of over 35% in size
Summary of the method: as §2

[10] = qHTS assay to identify small molecule antagonists of the estrogen receptor alpha (ER-alpha) signaling pathway using the BG1 cell line in the presence of 0.1 nM 17-beta-estradiol - cell viability counter screen (AID 1259241); note: nearly all actives have a fitted effect of over 40% in size
Summary of the method: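 VM7Luc4E2 cells (endogenous full-length ER-alpha, 4xERE-luciferase), cultured 5 days in charcoal-stripped serum, exposed to compounds with 0.1 nM 17beta-estradiol (final) for 22 hr at 37C. Viability read in same wells as live-cell protease fluorescence after 30 min.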

[11] = qHTS assay to identify small molecule antagonists of the androgen receptor (AR) signaling pathway using the MDA cell line in the presence of 0.5 nM R1881 - cell viability counter screen (AID 1259242); note: nearly all actives have a fitted effect of over 45% in size
Summary of the method: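 Live-cell protease activity was measured by CellTiter-Fluor fluorescence after 30 min. Before that, MDA-kb2 MMTV-luciferase cells had 16 hr at 37C without CO2, exposed to test compounds and 0.5 nM R1881 final.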

[12] = biological target: Estrogen receptor (Homo sapiens) (UniProt P03372); assay: qHTS assay to identify small molecule antagonists of the estrogen receptor alpha (ER-alpha) signaling pathway using the BG1 cell line in the presence of 0.1 nM 17-beta-estradiol (AID 1259244); note: nearly all actives have a fitted effect of over 50% in size
Estrogen receptor (Homo sapiens), sequence (P03372 whole entry, looked up): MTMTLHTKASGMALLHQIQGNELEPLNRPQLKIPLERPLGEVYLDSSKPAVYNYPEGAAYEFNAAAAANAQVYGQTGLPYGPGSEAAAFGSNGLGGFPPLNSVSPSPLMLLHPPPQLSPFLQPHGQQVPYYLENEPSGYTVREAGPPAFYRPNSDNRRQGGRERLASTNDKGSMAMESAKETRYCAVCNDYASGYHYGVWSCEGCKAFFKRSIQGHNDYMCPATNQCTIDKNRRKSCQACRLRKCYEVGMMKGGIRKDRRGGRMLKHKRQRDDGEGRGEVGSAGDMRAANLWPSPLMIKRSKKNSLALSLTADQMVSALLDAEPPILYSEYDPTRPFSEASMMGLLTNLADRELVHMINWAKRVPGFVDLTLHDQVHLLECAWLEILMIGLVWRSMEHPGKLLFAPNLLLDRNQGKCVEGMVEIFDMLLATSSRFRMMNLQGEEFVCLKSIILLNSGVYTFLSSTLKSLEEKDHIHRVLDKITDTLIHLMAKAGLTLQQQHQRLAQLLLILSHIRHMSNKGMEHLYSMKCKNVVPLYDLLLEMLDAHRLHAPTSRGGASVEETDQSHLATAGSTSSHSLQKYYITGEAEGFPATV
Summary of the method: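 Luciferase luminescence (ONE-Glo, 30 min at room temperature) was read after 22 hr at 37C exposure to compounds plus 17beta-estradiol at 0.1 nM final. Cells were VM7Luc4E2 with endogenous ER-alpha and an ERE-driven luciferase, pre-cultured 5 days in hormone-depleted medium.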

[13] = qHTS assay to identify small molecule phospholipidosis (PLD) inducers (AID 1259344; active = well fitted curve in the direction sought with a large enough effect; an effect the other way counts as inactive or inconclusive)
Summary of the method: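 Read-out is LipidTOX Red fluorescence (ex 595/em 615) imaged in HepG2 cells after 24 h compound exposure at 37 C, with Hoechst nuclear counterstain (ex 352/em 461) allowing per-cell normalisation.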

[14] = qHTS assay to identify small molecule HDAC inhibitors (AID 1259364); note: nearly all actives have a fitted effect of over 45% in size; note: potency is the fitted concentration of half-maximal effect
Summary of the method: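 Luminescence read after 30 min room-temperature HDAC-Glo incubation measures cellular class I/II HDAC activity. Compounds were applied for 2 hr at 37 C to HCT-116 wild-type cells seeded the day before.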

[15] = qHTS assay to identify small molecule agonists of the sonic hedgehog signaling (Shh) pathway - cell viability counter screen (AID 1259366); note: nearly all actives have a fitted effect of over 50% in size
Summary of the method: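 NIH/3T3-derived Gli1-Luc reporter cells, 2,000 per well, received compound after 4 h and were treated about 23 h at 37C. Viability measured in the same wells by CellTiter-Fluor fluorescence after 1 h.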

[16] = qHTS assay to identify small molecule antagonists of the sonic hedgehog signaling (Shh) pathway - cell viability counter screen (AID 1259367); note: nearly all actives have a fitted effect of over 55% in size
Summary of the method: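 Fluorescence read-out (CellTiter-Fluor, 1 hr at 37C) taken after 23 hr compound treatment of 3T3 Gli1-Luc cells stimulated with conditioned medium. Cells were seeded at 2,000 per well and pre-incubated 4 hr.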

[17] = A CellTox Green Cytotoxicity Assay to monitor cytotoxicity in HepG2 cells - 8 hour (AID 1224890); note: nearly all actives have a fitted effect of over 45% in size
Summary of the method: as §3

[18] = qHTS assay to identify small molecule HDAC inhibitors - cell viability counter screen (AID 1259365)
Summary of the method: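 Wild-type HCT-116 cells, 1,500/well, cultured overnight, then compound-treated 2 h at 37 C. Viability measured as ATP luminescence with CellTiter-Glo after 30 min at room temperature.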

[19] = qHTS RealTime-Glo MT Cell Viability Assay in HepG2 cells - 0 hour (AID 1224889); note: nearly all actives have a fitted effect of over 50% in size
Summary of the method: as §4

[20] = biological target: Androgen receptor (Homo sapiens) (UniProt P10275); assay: qHTS assay to identify small molecule antagonists of the androgen receptor (AR) signaling pathway using the MDA cell line in the presence of 0.5 nM R1881 (AID 1259243); note: nearly all actives have a fitted effect of over 50% in size
Androgen receptor (Homo sapiens), sequence (P10275 whole entry, looked up): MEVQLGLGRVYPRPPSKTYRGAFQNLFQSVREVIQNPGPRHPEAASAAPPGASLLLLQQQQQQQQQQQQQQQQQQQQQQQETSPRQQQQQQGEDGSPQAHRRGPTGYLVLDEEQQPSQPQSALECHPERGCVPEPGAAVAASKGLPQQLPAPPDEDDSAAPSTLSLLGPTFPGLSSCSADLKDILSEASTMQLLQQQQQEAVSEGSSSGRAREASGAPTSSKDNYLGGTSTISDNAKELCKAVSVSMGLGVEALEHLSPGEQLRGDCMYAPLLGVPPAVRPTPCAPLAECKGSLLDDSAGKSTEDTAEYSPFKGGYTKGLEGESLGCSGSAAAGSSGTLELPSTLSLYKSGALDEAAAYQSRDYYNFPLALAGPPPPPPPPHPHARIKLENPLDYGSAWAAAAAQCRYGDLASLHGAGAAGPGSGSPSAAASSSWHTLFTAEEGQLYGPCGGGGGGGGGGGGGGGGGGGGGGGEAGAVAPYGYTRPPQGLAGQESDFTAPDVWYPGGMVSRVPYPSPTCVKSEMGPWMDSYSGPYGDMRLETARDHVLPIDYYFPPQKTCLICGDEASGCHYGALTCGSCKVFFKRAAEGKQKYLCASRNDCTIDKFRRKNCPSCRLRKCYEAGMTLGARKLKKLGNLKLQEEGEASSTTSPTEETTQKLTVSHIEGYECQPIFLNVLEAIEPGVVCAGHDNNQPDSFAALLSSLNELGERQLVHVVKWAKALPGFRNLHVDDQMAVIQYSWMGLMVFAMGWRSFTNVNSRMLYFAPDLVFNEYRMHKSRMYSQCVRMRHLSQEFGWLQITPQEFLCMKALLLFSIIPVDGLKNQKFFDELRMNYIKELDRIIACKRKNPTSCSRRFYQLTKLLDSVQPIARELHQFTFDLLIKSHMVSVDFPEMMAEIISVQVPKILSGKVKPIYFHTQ
Summary of the method: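 Luminescent reporter readout (ONE-Glo, 30 min, room temperature) after 16 hr co-treatment of MDA-kb2 cells with test compounds and 0.5 nM R1881 final, at 37C without CO2. The MMTV-driven luciferase responds to both AR and GR.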

Measured: Potency

COC(=O)c1ccccc1C(=O)c1ccc(OCCN2CCCCC2)cc1
not listed: [17] | [18] | [19] | [20]
inactive: all other assays above

Cc1cc(NC(=O)C2=C(O)c3ccccc3S(=O)(=O)N2C)no1
not listed: [12] | [13] | [19] | [20]
inactive: all other assays above

CC(C(=O)O)c1ccc2c(c1)CC(=O)c1ccccc1S2 (centres undefined)
not listed: [11] | [13] | [17]
inactive: all other assays above

CN(C)C(=O)CNC(=O)Cc1ccccc1
not listed: [13] | [17] | [18] | [20]
inactive: all other assays above

NC(CO)C(=O)NNCc1ccc(O)c(O)c1O (centres undefined)
not listed: [15] | [19]
inactive: all other assays above

CCOc1cc(NC(C)=O)ccc1C(=O)OC
not listed: [13] | [18] | [19] | [20]
inactive: all other assays above

Cc1ccc2c(c1)OCC(=O)CO2
not listed: [13] | [19] | [20]
inactive: all other assays above

CC1(CO)CN(c2ccccc2)NC1=O (centres undefined)
active: [14] 24.3 µM
not listed: [12] | [13] | [19]
inactive: all other assays above

Cc1cc2cc3c(C)cc(=O)oc3c(C)c2o1
not listed: [17] | [19] | [20]
inactive: all other assays above

Cc1ccc2ccc(Cl)cc2n1
not listed: [13] | [17] | [19]
inactive: all other assays above

COc1ccc(OC)c(Cl)c1
not listed: [8] | [12] | [13]
inactive: all other assays above

CCN1CCc2nc(N)oc2CC1
not listed: [8] | [13] | [20]
inactive: all other assays above

c1ccc2c(c1)ccc1c3ccccc3ccc21
not listed: [12] | [13] | [14] | [19] | [20]
inactive: all other assays above

C[C@@H](O)[C@H]1C(=O)N2C(C(=O)O)=C(SCCN=CN)C[C@H]12
not listed: [13] | [17] | [20]
inactive: all other assays above

Cc1ccsc1/C=C/C1=NCCCN1C
not listed: [11] | [13] | [17] | [20]
inactive: all other assays above
